Screens as filed in PubChem.
PLC-beta3 inh – human PLC-beta3 inhibitors, primary screen, biochemical, fluorescence. 1-phosphatidylinositol 4,5-bisphosphate phosphodiesterase beta-3 (Homo sapiens), Q01970. Purified PLC-beta3, fluorogenic substrate. inhibition, % at 12.2 µM. hit rate 0.18% among 370,000. AID 720704, 2013;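 also: 0% = median of compound wells on plate and 100% = full blocker control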
PLCg1 inh – PLC-gamma1 enzyme inhibitors, primary screen, biochemical, fluorescence, purified enzyme. hit rate 0.84% among 370,000. fluorogenic substrate. 1-phosphatidylinositol 4,5-bisphosphate phosphodiesterase gamma-1 (Homo sapiens), P19174. AID 720700, 2013. inhibition, % at 12.2 µM; in the data active = inhibition above about 9.5%
ADAM17 inh – ADAM17 inhibitors, primary screen, biochemical, QFRET; Disintegrin and metalloproteinase domain-containing protein 17 (Homo sapiens), P78536; recombinant ADAM17, EDANS/DABCYL FRET peptide cleavage; inhibition, % at 6.95 µM; hit rate 0.83% among 370,000; AID 720648, 2013;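 active = inhibition above the mean of compounds lying between control limits plus 3 SD, set per campaign, cut at about 8.5% in these data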;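 also: 0% = DMSO-only wells as the low control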
Target sequence (P78536 215-824 limits assumed): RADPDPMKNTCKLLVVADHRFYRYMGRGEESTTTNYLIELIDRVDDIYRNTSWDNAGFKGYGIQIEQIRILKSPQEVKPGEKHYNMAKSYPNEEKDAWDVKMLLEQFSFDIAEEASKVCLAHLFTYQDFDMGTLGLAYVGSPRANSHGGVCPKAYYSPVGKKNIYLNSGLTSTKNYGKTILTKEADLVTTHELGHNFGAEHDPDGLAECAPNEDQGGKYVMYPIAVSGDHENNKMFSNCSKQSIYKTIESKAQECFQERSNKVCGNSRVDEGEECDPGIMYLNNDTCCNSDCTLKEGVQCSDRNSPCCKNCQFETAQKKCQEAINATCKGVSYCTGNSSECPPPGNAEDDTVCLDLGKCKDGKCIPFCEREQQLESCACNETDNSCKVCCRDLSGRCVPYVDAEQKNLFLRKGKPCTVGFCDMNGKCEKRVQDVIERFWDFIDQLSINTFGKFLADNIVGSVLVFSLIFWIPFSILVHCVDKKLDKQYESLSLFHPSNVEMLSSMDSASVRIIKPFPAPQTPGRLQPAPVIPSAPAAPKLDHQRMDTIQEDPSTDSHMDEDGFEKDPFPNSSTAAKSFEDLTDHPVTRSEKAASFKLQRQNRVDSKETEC
ADAM10 inh – human ADAM10 inhibitors, primary screen, biochemical, QFRET, HTS | recombinant ADAM10, EDANS/DABCYL FRET peptide cleavage, 3 h | inhibition, % at 7 µM | Disintegrin and metalloproteinase domain-containing protein 10 (Homo sapiens), O14672 | hit rate 0.62% among 370,000 | AID 720582, 2013;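 active = inhibition above a per-campaign cutoff equal to the mean of compounds falling between control-based bounds plus 3 SD, cut at about 20% in these data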;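 also: 0% = DMSO wells while the 100% control is not disclosed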
proKLK7 act – proKLK7 zymogen activators, primary screen, biochemical, fluorescence intensity; hit rate 0.9% among 370,000; Kallikrein-7 (Homo sapiens), P49862; activation, % at 7 µM; purified proKLK7, EDANS-DABCYL substrate fluorescence; 100% is mature enzyme control, 0% vehicle; AID 652039, 2013;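 active = activation above the mean of all tested compounds plus 3 SD, computed per campaign excluding outliers beyond control limits, cut at about 13% in these data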
PLCgamma1 ctr – PLC-gamma1 enzyme inhibitors, counter-screen for PLC-beta3 inhibitor project, biochemical, fluorescence; shares compounds with PLCg1 inh; purified PLC-gamma1, fluorogenic substrate; inhibition, % at 12.3 µM; hit rate 3.1% among 3,300; in the data active = inhibition above about 9.5%
PLCbeta3 conf – PLC-beta3 inhibitor confirmation, biochemical, fluorescence, purified enzyme; inhibition, % at 12.3 µM; fluorogenic substrate fluorescence; shares compounds with PLCg1 inh; hit rate 1% among 3,300
Numbers without * were called inactive; / = no result shown. Compounds with a hit are over-represented: about 2.9% of the library has one in this group of screens. Rule as the data show it, unless noted: active = inhibition above about 11%; inactive = the rest.

SMILES	PLC-beta3 inh	PLCg1 inh	ADAM17 inh	ADAM10 inh	proKLK7 act	PLCgamma1 ctr	PLCbeta3 conf
COc1ccc(NS(=O)(=O)Cc2ccccc2Cl)cn1	3	12*	2	12	0	-1	5
COC(=O)C1=C(C)N(Cc2ccc(C(F)(F)F)cc2)C(=NCc2ccc(OC)cc2)NC1c1ccccc1C(F)(F)F (stereo not given)	4	9.9*	1	14	0	-5	-5
O=C(NN1C(=O)NC2(CCCCC2)C1=O)c1ccc(Cl)c(Cl)c1	-11	12*	-5	-2	0	-9	-7
COc1ccccc1CNC(=O)CCc1ccccc1	0	10*	5	9	-1	4	0
CCN(c1ccccc1)S(=O)(=O)c1ccc(Cl)c(C(=O)NCC2CCCO2)c1 (stereo not given)	-3	12*	-1	11	0	-6	-2
CCCC[C@@H]1C(=O)N2N=Cc3cscc3[C@H]2N2N=Cc3cscc3[C@@H]12	-4	-1	-1	0	0	/	/
Cc1c(C(=O)O)cccc1-c1ccc(C=O)o1	9	11*	1	-27	0	-6	-4
CCCCOCCCNC(=O)c1ccc(OCC)cc1	2	10*	1	5	0	-4	-2
COc1cc(NC(=O)c2ccco2)c(C(=O)OCC(=O)c2c[nH]c3ccccc23)cc1OC	-11	-7	2	0	-2	/	/
CCC(C)[C@H](NC(=O)[C@@H]1Cc2ccccc2CN1)C(=O)NCc1ccc(OC)cc1 (stereo not given in full)	6	4	0	-10	0	/	/
O=C1NC[C@H](Cc2ccccc2)N(C[C@@H]2CCCN2C[C@H](Cc2ccccc2)N2C[C@H](Cc3ccccc3)N(CC3CCCCC3)C(=O)C2=O)C1=O	4	-4	2	5	0	/	/
COc1ccc(C2C(C(=O)Nc3cc(OC)ccc3OC)CCC(=O)N2c2ccc(OC)cc2)cc1 (stereo not given)	-1	-1	3	-6	0	/	/
COc1ccc(N2CCN(CCNC(=O)c3ccc(NC(=O)C4CCCO4)cc3)CC2)cc1 (stereo not given)	5	11*	0	-5	0	4	2
CC(COc1cccc(C(F)(F)F)c1)CN1CCC(C(O)(c2ccccc2)c2ccccc2)CC1 (stereo not given)	4	3	5	8	1	/	/
COCCNC(=O)C1(C)CCCN(C(=O)c2cccc(Cl)c2)C1 (stereo not given)	1	2	-3	-17	0	/	/
COc1cccc(CNC(=O)C2CCCN(C(=O)c3ccc(Cl)cc3)C2)c1 (stereo not given)	-8	3	2	8	0	/	/
COc1cccc(C(=O)Nc2nc(-c3ccc(S(=O)(=O)N4CCOCC4)cc3)cs2)c1	-9	-12	0	4	-7	/	/
O=C(O)c1ccccc1C(=O)Nc1ccc(S(=O)(=O)N2CCCC2)cc1	5	10*	6	6	1	-3	2
CCn1nc(C)c(NC(=O)CSc2nnc(-c3ccco3)n2C)c1C	11*	7	5	12	0	-2	2
CN(C)S(=O)(=O)c1ccc(C(=O)N2CCCC2c2nc3ccccc3s2)cc1 (stereo not given)	11*	8	6	4	0	6	4
COc1ccc(CNC(=O)c2cc(S(=O)(=O)N3CCCCC3)ccc2Cl)cc1OC	13*	1	4	-11	-1	-4	3
CCOc1ccc(CCNC(=O)C2CCCCC2)cc1OCC	-1	0	-6	-9	/	/	/
COc1ccccc1COCC(O)CN1CCN(S(=O)(=O)c2cccc(F)c2)CC1 (stereo not given)	0	15*	8	-8	0	-2	2
CC(=O)Nc1cccc(C(C)C2=CCCCC2)c1 (stereo not given)	3	-1	5	4	0	/	/
CC(/C=N/NC(=O)c1nnn(-c2nonc2N)c1C(C)C)=C\c1ccco1	-20	-13	-4	-4	-1	/	/
SMILES	PLC-beta3 inh	PLCg1 inh	ADAM17 inh	ADAM10 inh	proKLK7 act	PLCgamma1 ctr	PLCbeta3 conf
CCOC(=O)c1cnn(-c2nc(C)cc(C)n2)c1N	5	10*	4	2	-1	-2	-1
CSc1cccc(NC(=O)CN(c2cccc(C)c2)S(C)(=O)=O)c1	1	11*	-1	-3	-1	-6	-1
CCOC(=O)CC1C(=O)NCCN1C(=O)c1ccc(Cl)cc1Cl (stereo not given)	2	17*	6	-1	0	-2	1
Cc1csc2c(NCCCN3CCOCC3)ncnc12	-2	13*	-1	14	-1	-5	1
CCn1cc(C(=O)O)c(=O)c2cnc(N3CCN(C(=S)NC(=O)c4ccc(Cl)cc4Cl)CC3)nc21	5	10.0*	2	-5	-1	-16	-7
Cn1c(=O)c2cc(S(=O)(=O)N3CCN(c4ccccc4Cl)CC3)ccc2n(C)c1=O	0	0	6	-7	0	/	/
COc1ccc(S(=O)(=O)Nc2ccc3c(c2)C(=O)N([C@H](C)CO)C[C@H](C)[C@@H](CN(C)S(=O)(=O)c2cccs2)O3)cc1	3	1	1	3	0	/	/
Cc1cc(NC(=O)C2C3C(=O)N(CCC(C)C)C(C(=O)NCc4ccccc4)C34C=CC2(C)O4)no1 (stereo not given)	3	0	-4	-2	0	/	/
COc1ccc(S(=O)(=O)N2CCC[C@H]2C(=O)N2CCC[C@H]2C(=O)NCc2ccc(F)cc2F)cc1C	-1	0	1	-2	0	/	/
Cc1nc2ccccn2c1C(=O)NCc1ccc2c(c1)OCO2	0	10*	1	1	0	-5	-2
CC(C)CN1C(=O)[C@@]2(CC(=O)N(C)C2c2ccccc2)c2cc(-n3cc(CO)nn3)ccc21 (stereo not given in full)	1	1	3	3	0	/	/
Oc1ccc(-c2csc(Nc3ncccn3)n2)cc1	-4	-1	-1	3	0	/	/
Clc1ccc(CNCC2CCCO2)c(Cl)c1 (stereo not given)	-1	10*	4	11	0	0	2
CC1(C)Cc2c(sc(/N=C/N3CCCC3)c2C#N)C(C)(C)N1	13*	19*	3	2	-1	-4	0
CC1CCN(c2ccc3c(c2)S(=O)(=O)c2ccccc2C3=O)CC1	-274	-156	0	-3	1	/	/
Cc1c(Cl)c([N+](=O)[O-])nn1CC(=O)N1CCCC1	5	0	-2	1	-1	/	/
